Results filed as inconclusive are left out. Calls of active or inactive are those of the source. The call rests on the fitted dose curve; in most records, active means well fitted cell-killing curve with a large enough effect; inconclusive means small, poorly fitted or top-dose-only effect, or effect the other way; inactive means flat fitted curve, though single readings scatter.
How the values were obtained:
Assay in all cases: Primary qHTS to identify gynecologic anti-cancer compounds using libraries of approved drugs and bioactive compounds (AID 1345084); further: nearly all actives have a fitted effect of over 55% in size
Conditions in all cases: Gynecologic cancer cell panel viability, ATPlite luminescence, 48 h; series mostly up to 57.5 µM
OV90 = test system: OV90
Summary of the method: (§1)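 Luminescence from the ATPlite ATP-monitoring reagent indicates viable cell number; lower signal means cytotoxicity. Cells received compound 16 h after seeding and were exposed for 48 h across five concentrations.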

PA-1 = test system: PA-1
Summary of the method: as §1

SKOV3 = test system: SKOV3
Summary of the method: as §1

Tov-21-G = test system: Tov-21-G
Summary of the method: as §1

Tov112D = test system: Tov112D
Summary of the method: as §1
On the % scale 0 is the no-effect control and ±100 the full control effect.

CC1=CC(=O)CC(C)(C)C1/C=C/C(C)OC1OC(COC2OCC(O)C(O)C2O)C(O)C(O)C1O (stereo not given)
inactive: Potency (OV90) | Potency (PA-1) | Potency (SKOV3) | Potency (Tov-21-G) | Potency (Tov112D)

Cc1cn(-c2cc(NC(=O)c3ccc(C)c(Nc4nccc(-c5cnccn5)n4)c3)cc(C(F)(F)F)c2)cn1
inactive: Potency (OV90) | Potency (PA-1) | Potency (SKOV3) | Potency (Tov-21-G) | Potency (Tov112D)

CC(=O)OC/C(=C/C(=O)O)CC[C@@H]1C(C)=CC(=O)[C@@H]2C(C)(C)CCC[C@@]12C
inactive: Potency (OV90) | Potency (PA-1) | Potency (SKOV3) | Potency (Tov-21-G) | Potency (Tov112D)

C[C@@H]1O[C@@H](O[C@H]2[C@H](O[C@H]3[C@H](O[C@H]4CC[C@@]5(C)C(CC[C@]6(C)C5CC=C5[C@@H]7CC(C)(C)C[C@@H](O)[C@]7(C)CC[C@]56C)[C@@]4(C)CO)O[C@H](C(=O)O)[C@@H](O)[C@@H]3O)O[C@H](C(=O)O)[C@H](O)[C@@H]2O)[C@H](O)[C@H](O)[C@H]1O (stereo not given in full)
inactive: activity change, negative = cytotoxicity (OV90) 2.01% [at 11.6 µM] | activity change, negative = cytotoxicity (PA-1) 0.484% [at 11.6 µM] | activity change, negative = cytotoxicity (SKOV3) 10.8% [at 11.6 µM] | activity change, negative = cytotoxicity (Tov-21-G) 13.2% [at 11.6 µM] | activity change, negative = cytotoxicity (Tov112D) 5.35% [at 11.6 µM]

CC[C@H]1OC(=O)[C@H](C)[C@@H](O[C@H]2C[C@@](C)(OC)[C@@H](O)[C@H](C)O2)C(C)[C@@H](O[C@@H]2O[C@H](C)C[C@H](N(C)C)[C@H]2O)[C@](C)(O)C[C@@H](C)CN(C)[C@H](C)[C@@H](O)[C@]1(C)O (stereo not given in full)
inactive: Potency (OV90) | Potency (PA-1) | Potency (SKOV3) | Potency (Tov-21-G) | Potency (Tov112D)

CC1(C)CC[C@]2(C(=O)O[C@@H]3O[C@H](CO)[C@@H](O)[C@H](O)[C@H]3O)CC[C@]3(C)C(=CCC4[C@@]5(C)C[C@H](O)[C@H](O[C@@H]6O[C@H](C(=O)O)[C@@H](O)[C@H](O)[C@H]6O)[C@@](C)(CO)C5CC[C@]43C)C2C1 (stereo not given in full)
inactive: activity change, negative = cytotoxicity (OV90) -11.4% [at 6.55 µM] | activity change, negative = cytotoxicity (PA-1) 1.64% [at 6.55 µM] | activity change, negative = cytotoxicity (SKOV3) 14.6% [at 6.55 µM] | activity change, negative = cytotoxicity (Tov-21-G) -2.15% [at 6.55 µM] | activity change, negative = cytotoxicity (Tov112D) 8.5% [at 6.55 µM]

COC(=O)C1=C[C@@H](O)[C@@H](O)[C@H](O[C@@H]2O[C@H](CO)[C@@H](O)[C@H](O)[C@H]2OC(=O)/C=C/c2ccccc2)C1
inactive: Potency (OV90) | Potency (PA-1) | Potency (SKOV3) | Potency (Tov-21-G) | Potency (Tov112D)

CCCC1=CC2=C(CO1)C(=O)C(C)(O)C(OC(=O)c1c(C)cc(OC)cc1O)C2 (stereo not given)
inactive: Potency (OV90) | Potency (PA-1) | Potency (SKOV3) | Potency (Tov-21-G) | Potency (Tov112D)

C=C1CC[C@H]2[C@@](C)(CCC(O)[C@@]2(C)CO)[C@@H]1/C=C/C(=C\C(=O)O)C(=O)O (stereo not given in full)
inactive: Potency (OV90) | Potency (PA-1) | Potency (SKOV3) | Potency (Tov-21-G) | Potency (Tov112D)

CC(=O)OC/C(=C/C(=O)O)CC[C@@H]1C(CO)=CC[C@@H]2C(C)(C)CCC[C@@]12C
inactive: Potency (OV90) | Potency (PA-1) | Potency (SKOV3) | Potency (Tov-21-G) | Potency (Tov112D)

O=C1C(Cl)=C(N2CCOCC2)C(=O)N1c1ccc(Cl)c(Cl)c1
inactive: Potency (OV90) | Potency (PA-1) | Potency (SKOV3) | Potency (Tov-21-G) | Potency (Tov112D)

CC(=O)OC1CCC2(C)C(CCC3(C)C2CC=C2C4CC(C)(C)CCC4(C)CCC23C)C1(C)C(=O)O (stereo not given)
inactive: Potency (OV90) | Potency (PA-1) | Potency (SKOV3) | Potency (Tov-21-G) | Potency (Tov112D)

Cc1occc(=O)c1O[C@@H]1O[C@H](CO)[C@@H](O)[C@H](O)[C@H]1O
inactive: Potency (OV90) | Potency (PA-1) | Potency (SKOV3) | Potency (Tov-21-G) | Potency (Tov112D)

OC[C@H]1O[C@@H](OCc2ccccc2)[C@H](O)[C@@H](O)[C@@H]1O
inactive: Potency (OV90) | Potency (PA-1) | Potency (SKOV3) | Potency (Tov-21-G) | Potency (Tov112D)

C/C=C(\C)C(=O)O[C@H]1C=CC(=O)O[C@H]1/C=C/[C@H](O)[C@@H](C)O
inactive: Potency (OV90) | Potency (PA-1) | Potency (SKOV3) | Potency (Tov-21-G) | Potency (Tov112D)

COc1cccc(Cn2ncc3c4sc(S(C)=O)cc4n(C)c3c2=O)c1 (stereo not given)
inactive: Potency (OV90) | Potency (PA-1) | Potency (SKOV3) | Potency (Tov-21-G) | Potency (Tov112D)

CC1CCC2(C)CCC3(C)C(=CCC4C5(C)CCC(O)C(C)(C(=O)O)C5CCC43C)C2C1C (stereo not given)
inactive: Potency (OV90) | Potency (PA-1) | Potency (SKOV3) | Potency (Tov-21-G) | Potency (Tov112D)

CC1C(=O)OCC2=CC[N+]3([O-])CCC(OC(=O)C(C)(O)C1(C)O)C23 (stereo not given)
inactive: Potency (OV90) | Potency (PA-1) | Potency (SKOV3) | Potency (Tov-21-G) | Potency (Tov112D)

O=C(OC1C=C(CO)C2C(OC3OC(CO)C(O)C(O)C3O)OC=CC12O)c1ccc(O)cc1 (stereo not given)
inactive: Potency (OV90) | Potency (PA-1) | Potency (SKOV3) | Potency (Tov-21-G) | Potency (Tov112D)

OCC1=C[C@@H](O)[C@@H]2C=CO[C@@H](O[C@@H]3O[C@H](CO)[C@@H](O)[C@H](O)[C@H]3O)[C@H]12
inactive: Potency (OV90) | Potency (PA-1) | Potency (SKOV3) | Potency (Tov-21-G) | Potency (Tov112D)

COc1cc(C(O)C2COC(c3ccc(OC4OC(CO)C(O)C(O)C4O)c(OC)c3)C2CO)ccc1O (stereo not given)
inactive: Potency (OV90) | Potency (PA-1) | Potency (SKOV3) | Potency (Tov-21-G) | Potency (Tov112D)

OC[C@H]1O[C@@H](OC[C@H]2O[C@@H](OCc3ccccc3)[C@H](O)[C@@H](O)[C@@H]2O)[C@H](O)[C@@H](O)[C@@H]1O
inactive: Potency (OV90) | Potency (PA-1) | Potency (SKOV3) | Potency (Tov-21-G) | Potency (Tov112D)

Reference: PubChem BioAssay (NCATS)
